Results reported in PubChem BioAssay.
Calls of active or inactive are those of the source.

Tests used:
[1] = compound effects on lung adenocarcinoma cell viability – A549, calcein-AM fluorescence, 48 h, basal, profiling panel (AID 1162); conditions: higher = more signal
[2] = compound effects on differentiated 3T3-L1 adipocyte viability – cell-based, 3T3-L1 adipocytes, calcein-AM fluorescence, 48 h, basal, profiling panel (AID 1163); conditions: 3T3-L1 adipocytes viability, higher = more signal
[3] = compound effects on hepatocellular carcinoma cell viability – HepG2, calcein-AM fluorescence, 48 h, basal, profiling panel (AID 1164); conditions: higher = more signal
[4] = compound effects on multiple myeloma cell viability – MM1S, calcein-AM fluorescence, 48 h, basal, profiling panel (AID 1165); conditions: higher = more signal
[5] = calcein-AM signal in unstimulated myeloma cells – cell-based, calcein-AM fluorescence, 48 h, PK04 Diversity Set, profiling panel (AID 1166); conditions: RPMI8226 myeloma viability, higher = more signal;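 also: cells grown under basal conditions without added stimulus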
[6] = JC-1 mitochondrial signal, unstimulated HepG2 cells – cell-based, JC-1 fluorescence, 24 h, 100 nL compound, profiling panel (AID 1167); conditions: HepG2 mitochondrial potential, higher = more signal
[7] = JC-1 mitochondrial signal, unstimulated adipocytes – cell-based, JC-1 fluorescence, 3T3-L1 adipocytes, 24 h, 100 nL compound, profiling panel (AID 1168); conditions: JC-1 mitochondrial fluorescence, higher = more signal, called active from +8 up or from −8 down
[8] = JC-1 mitochondrial signal, unstimulated myeloma cells – cell-based, JC-1 fluorescence, RPMI8226, 24 h, 100 nL compound, profiling panel (AID 1169); conditions: JC-1 mitochondrial potential fluorescence, higher = more signal
[9] = JC-1 mitochondrial signal, unstimulated MM1S myeloma – cell-based, JC-1 fluorescence, 24 h, 100 nL compound, profiling panel (AID 1170); conditions: MM1S mitochondrial potential, higher = more signal
[10] = resazurin metabolic signal in A549 cells – cell-based, resazurin fluorescence, 24 h, PK04 Diversity Set, profiling panel (AID 1171); conditions: A549 viability, higher = more signal, called active from +8 up or from −8 down
Also: test concentration not given here.

| SMILES | z-score [1] | z-score [2] | z-score [3] | z-score [4] | z-score [5] | z-score [6] | z-score [7] | z-score [8] | z-score [9] | z-score [10] |
| --- | --- | --- | --- | --- | --- | --- | --- | --- | --- | --- |
| C=CCOC(=O)[C@H]1[C@@H]2C(=O)O[C@@H](c3ccccc3)[C@@H](c3ccccc3)N2[C@@H](c2ccc(OCCOC(=O)[C@@H]3C[C@@H]4C(=O)N[C@@H](CCCCN(C)C)C(=O)N4[C@@H]3c3ccc(O)cc3)cc2)[C@]12C(=O)Nc1ccc(I)cc12 | -0.508 | -0.523 | -0.222 | -0.397 | -0.449 | -1.65 | 0.832 (inactive) | -0.7 | -1.6 | 0.183 (inactive) |
| COc1ccc(C(=O)Nc2ccc(CN3C(=O)[C@@]4(O[C@@H](CC(=O)N5CCC[C@H]5CO)[C@H]([Si](C)(C)c5ccc(OC)cc5)[C@H]4C)c4ccccc43)cc2)cc1 | 0.571 | 0.0638 | 0.269 | -2.5 | -3.93 | 3.78 | 0.926 (inactive) | -1.09 | -0.447 | 0.336 (inactive) |
| COc1ccc(C(O)C2C=CC3C(=O)NC(=O)C3N2Nc2ccccn2)c2ccccc12 (stereo not given) | 0.606 | -1.17 | 0.384 | -0.178 | 0.384 | -1.11 | 0.296 (inactive) | -0.905 | -0.143 | -0.703 (inactive) |
| COc1ccc(C#Cc2ccc3c(c2)[C@]2(C(=O)N3)[C@H](c3ccccc3OCCO)N3[C@H](c4ccccc4)[C@H](c4ccccc4)OC(=O)[C@H]3[C@@H]2C(=O)O)cc1 | 0.1 | 0.143 | -2.53 | -3.32 | -4.18 | -3.62 | 2.54 (inactive) | -0.93 | -1.9 | 0.206 (inactive) |
| COCCOC(=O)N1C(=O)[C@@]2(c3ccccc31)[C@H](c1ccccc1OCCO)N1[C@H](c3ccccc3)[C@H](c3ccccc3)OC(=O)[C@H]1[C@@H]2C(=O)Nc1nc2ccccc2s1 | -0.331 | 0.0264 | -0.271 | -1.39 | -1.54 | -1.51 | 1.79 (inactive) | -1.01 | -1.33 | -1.02 (inactive) |
| C[C@@]1([C@@H](NC(=O)c2ccccc2)c2ccc(-c3ccccc3)cc2)C[C@H]1C1CCCCC1 | -1.35 | -0.502 | -0.687 | -0.646 | -1.28 | -0.964 | -1.22 (inactive) | 0.318 | -0.308 | -1.2 (inactive) |
| O=C(c1ccccc1)N1Cc2ccccc2[C@@H]2OC(c3ccc(OCCCO)cc3)=N[C@]2(Cc2ccccc2)C1=O | -1.09 | 1.27 | -0.795 | -2.02 | -3.92 | -0.435 | 0.166 (inactive) | -1.11 | 0.106 | -1.57 (inactive) |
| O=C1C2C=CC(C(O)C3CCCCC3)N(Nc3ccc([N+](=O)[O-])cc3)C2C(=O)N1c1ccccc1 (stereo not given) | -0.0334 | 0.652 | -0.0914 | -0.157 | -1.24 | -0.876 | -2.66 (inactive) | -0.143 | 0.507 | -1.06 (inactive) |
| COCCn1c(C(=O)N2CCCC2)cc2c1C[C@H]1CN(C(=O)c3ccccc3)[C@@](Cc3ccc(F)cc3)(C(=O)OC)[C@@H]21 | -1.27 | 0.25 | -0.366 | -1.21 | -1.22 | 0.584 | -0.757 (inactive) | -0.37 | -1.37 | 0.409 (inactive) |
| CCOC(=O)C[C@H]1[C@H](OC(=O)c2ccc(C(=O)c3ccccc3)cc2)[C@@H](NC(=O)c2ccc(-c3ccccc3)cc2)c2cc(OCCCO)ccc2N1C(=O)c1ccccc1 | -0.56 | 0.734 | 0.2 | -0.821 | 0.134 | 1 | -0.136 (inactive) | 0.884 | -0.117 | -0.31 (inactive) |
| CCCCCN1CC=CC23O[C@@H]4/C=C\CCCOC(=O)C4[C@H]2C(=O)N(CCCO)[C@@H]3C1=O (stereo not given in full) | -0.335 | 1.65 | -0.495 | 0.759 | 0.424 | -0.472 | -0.0755 (inactive) | 0.362 | 0.286 | 0.937 (inactive) |
| COc1ccc(C(O)C2C=CC3C(=O)N(C)C(=O)C3N2N2CCCCC2)c2ccccc12 (stereo not given) | -1.01 | -1.14 | -0.086 | -0.142 | 0.768 | -0.874 | -1.08 (inactive) | -0.0496 | 0.028 | -0.825 (inactive) |
| C=CC[C@]1(C(=O)N2CCCCC2)N=C(c2ccc(OCCCO)cc2)O[C@H]1c1ccccc1 | 0.396 | 0.0234 | -0.426 | -2.35 | -1.35 | 0.53 | -0.0613 (inactive) | -1.16 | 0.447 | 2.72 (inactive) |
| C=CCNC(=O)[C@H]1[C@@H]2C(=O)O[C@@H](c3ccccc3)[C@@H](c3ccccc3)N2[C@@H](c2ccc(O)cc2)[C@]12C(=O)N(C(=O)OCCOC)c1ccc(C#CCNC(N)=O)cc12 | -0.755 | 0.0896 | 0.264 | -0.303 | -0.479 | -1.33 | 0.817 (inactive) | -0.294 | 0.179 | -0.157 (inactive) |
| C=CCN1C(=O)[C@]2(O[C@H](CCO)[C@@H]([Si](C)(C)c3ccc(OC)cc3)[C@@H]2C)c2cc(N3C(=O)c4cccc5cccc3c45)ccc21 | -3.27 | 0.105 | -4.63 | -2.63 | -4.34 | -2.32 | 0.697 (inactive) | -0.955 | -2.28 | -5.26 (inactive) |
